USP2a block = inhibitors of human ubiquitin-specific protease USP2a | O75604 | USP2 core, Ub-CHOP2 coupled fluorogenic reporter, 485/531 | Potency, µM (highest dose often 38.3 µM), hits mostly inhibitors | hit rate 0.01% among 330,000 | AID 463254
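USP2 core (10nM final) preincubated 30min RT with compound in 20mM Tris-HCl pH 8.0, 2mM CaCl2, 2mM beta-mercaptoethanol, 0.05% CHAPS; 25nM Ub-CHOP2 plus 25nM reporter substrate added, fluorescence (Ex485/Em531) read after 60min.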
IL-1B inflam inh = inflammasome signaling inhibition, IL-1 beta readout; activity change, % at 57.5 µM; AID 743279; THP-1 LPS/ATP IL-1B secretion, AlphaLISA, 16 h; stronger effect = lower value; hit rate 4.7% among 360,000; in the data active = activity change below about -50%; inconclusive = mostly about -30% to -49%
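THP-1 cells pretreated 1 hr with compounds (up to 57.5 uM final), then stimulated with LPS (250 ng/mL final) plus ATP (1.25 mM final); secreted IL-1B measured by AlphaLISA after 16 hr, decreased signal indicating inhibition.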
ATXN2 expr inh = ATXN2 expression inhibition. HEK-293 ATXN2-luciferase reporter, luminescence, 24 h. Potency, µM (highest dose often 57 µM), usual class: inhibitors. hit rate 0.72% among 360,000. AID 1745845; also: nearly all actives have a fitted effect of over 55% in size
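ATXN2-luciferase reporter cells (luciferase flanked by upstream and downstream ATXN2 gene portions) were treated 24 h at 37 °C with compounds at up to 57 uM. SteadyGlo luminescence gave expression; GF-AFC fluorescence gave viability.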
ATXN viability = reduces viability in counter-screen for ATXN expression inhibitors; S2 cells (HEK-293 line with an ATXN2-luciferase reporter) viability, CellTiter-Fluor protease fluorescence, 24 h; Potency, µM (doses to about 56.7 µM), actives largely listed as cytotoxic; hit rate 0.49% among 400,000; AID 651635; also: nearly all actives have a fitted effect of over 40% in size
USP1 inh = blocks the human USP1/UAF1 deubiquitinase complex. recombinant USP1/UAF1, Ub-Rhodamine cleavage fluorescence. AID 743255. Potency, µM (highest dose often 57.1 µM), hits mostly inhibitors. hit rate 0.23% among 390,000; also: nearly all actives have a fitted effect of over 60% in size
Target sequence (O94782 whole entry, looked up): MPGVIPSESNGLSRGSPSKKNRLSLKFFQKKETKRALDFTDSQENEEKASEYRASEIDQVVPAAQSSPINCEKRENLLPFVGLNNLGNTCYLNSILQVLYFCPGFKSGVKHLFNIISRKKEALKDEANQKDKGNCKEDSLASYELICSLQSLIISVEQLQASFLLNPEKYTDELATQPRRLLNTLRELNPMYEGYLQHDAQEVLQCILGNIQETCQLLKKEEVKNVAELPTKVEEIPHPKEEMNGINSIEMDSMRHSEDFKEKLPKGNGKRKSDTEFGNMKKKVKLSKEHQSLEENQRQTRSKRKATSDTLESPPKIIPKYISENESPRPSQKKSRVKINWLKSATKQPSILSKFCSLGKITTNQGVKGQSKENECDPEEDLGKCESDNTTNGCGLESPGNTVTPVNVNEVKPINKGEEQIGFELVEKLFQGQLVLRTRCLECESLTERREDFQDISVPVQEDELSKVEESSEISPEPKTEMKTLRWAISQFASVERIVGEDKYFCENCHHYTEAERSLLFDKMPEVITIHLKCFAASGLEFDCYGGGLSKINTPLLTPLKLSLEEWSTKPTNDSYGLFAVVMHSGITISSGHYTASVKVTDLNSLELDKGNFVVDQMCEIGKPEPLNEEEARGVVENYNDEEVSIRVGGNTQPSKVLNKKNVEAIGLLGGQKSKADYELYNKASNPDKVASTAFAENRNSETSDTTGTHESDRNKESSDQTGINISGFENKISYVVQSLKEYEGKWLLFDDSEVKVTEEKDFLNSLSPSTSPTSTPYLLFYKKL
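Step one: compound is pinned into 1nM USP1/UAF1 in HEPES pH 7.8 buffer with TCEP. Step two: 15 min room-temperature incubation. Step three: Ub-Rho (150nM final) starts cleavage, tracked by fluorescence over six one-minute reads.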
Large screens that a line does not name were inactive. In the library only some 4.8% were active in any assay of this set; here they are far more common. Unless noted, calls follow the shape of the dose curve; as a rule, active = well fitted curve in the direction sought with a large enough effect; inconclusive = small, poorly fitted or top-dose-only effect, or another doubt; inactive = no such curve, though single readings can be large; an effect the other way counts as inactive or inconclusive.

CCOc1ccc(CN2CCN(Cc3cccn3-c3ncccn3)CC2CCO)cc1 (centres undefined)	none
Cc1cccn2c(=O)c3cc(C(=O)NC4CCCC4)c(=N)n(Cc4ccc(F)cc4)c3nc12	none (no result: ATXN viability)
CC(C)N1C/C(=C/c2ccsc2)C(=O)/C(=C/c2ccsc2)C1	IL-1B inflam inh -95.6, ATXN2 expr inh inconclusive, USP1 inh inconclusive (no result: ATXN viability)
COc1ccccc1CCNC(C)CCc1ccc(O)cc1 (centres undefined)	none
CSc1nn(Cc2cccc(F)c2)c(N(C(C)=O)C(C)=O)c1S(=O)(=O)c1ccccc1	ATXN2 expr inh inconclusive, ATXN viability 18µM (no result: USP2a block, IL-1B inflam inh)
O=C1C=CC(=O)N1c1ccc2c(c1)Cc1cc(F)ccc1-2	IL-1B inflam inh -64.3, ATXN viability inconclusive (no result: USP2a block)
Cc1cc(C)cc(OCCCn2c(-c3ccc(Cl)cc3)nc3ccccc3c2=O)c1	USP1 inh inconclusive (no result: USP2a block, IL-1B inflam inh)
COc1ccccc1NC(=O)Nc1nc(C(N)CC(C)C)cs1 (centres undefined)	IL-1B inflam inh -57.1, ATXN2 expr inh inconclusive, ATXN viability inconclusive (no result: USP2a block, USP1 inh)
Cc1ccc2nc(C)c(Cl)c(=O)n2c1	none
COCCNC(=O)C(C#N)c1nc2ccccc2nc1N1CCCCCC1 (centres undefined)	IL-1B inflam inh -71
COc1ccc(C(C(=O)NC2CCCCC2)N(C(=O)CCl)c2ccc(OC)cc2)cc1 (centres undefined)	IL-1B inflam inh -89.9, ATXN2 expr inh 3.55µM, ATXN viability 3.98µM
O=C(NCC1CCN(Cc2ccccc2F)CC1)Nc1ccccc1F	none
Cc1cccn2c(=O)c3cc(C(=O)NCCN4CCOCC4)c(=N)n(CCCN4CCOCC4)c3nc12	none
O=C(c1cccnc1)C1CCCN(Cc2ccc3c(c2)CN(C(=O)c2ccc4[nH]ccc4c2)CCO3)C1 (centres undefined)	none (no result: USP2a block, IL-1B inflam inh, ATXN2 expr inh, USP1 inh)
c1ccc(-c2nc(-c3ccco3)n3ccccc23)cc1	IL-1B inflam inh -92.2
O=C(OCCCOC(=O)c1ccccc1O)c1ccccc1O	none (no result: IL-1B inflam inh, ATXN2 expr inh, ATXN viability, USP1 inh)
COCc1cc(=O)[nH]c(Nc2nc(C)c3ccccc3n2)n1	IL-1B inflam inh -65
CCc1cccc(CC)c1NC(=O)N1Cc2[nH]nc(NC(=O)c3ccc(N4CCN(C)CC4)cc3)c2C1	none (no result: USP2a block, IL-1B inflam inh, ATXN viability, USP1 inh)
Cc1cc(N2CCN(S(=O)(=O)c3ccc(Cl)c(Cl)c3)CC2)c2ccccc2n1	none
COC(=O)[C@@H](NC(=O)Nc1ccc(OC(F)(F)F)cc1)C(C)C	ATXN viability inconclusive
CC(=O)Nc1ccc2c(c1)Cc1cc(N3C(=O)C=CC3=O)ccc1-2	ATXN2 expr inh inconclusive, ATXN viability inconclusive (no result: USP2a block)
CCCCc1ccc(NC(=O)C2(C)Cc3ccccc3C(=O)O2)cc1 (centres undefined)	USP1 inh inconclusive (no result: USP2a block, IL-1B inflam inh)
CCOC(=O)c1sc(N(Cc2ccccc2)C(=O)CCl)nc1C	IL-1B inflam inh -101
CN1CCN(c2ccc(S(=O)(=O)N3CCCCC3)cc2NC(=O)/C=C/c2ccc(Cl)c([N+](=O)[O-])c2)CC1	IL-1B inflam inh -81, ATXN2 expr inh 22µM, ATXN viability inconclusive
CCCCN1C(=O)C(CC(=O)NCc2cccc3ccccc23)CC(C(=O)N(C)C)=C1C (centres undefined)	none (no result: USP2a block)
CCCCNCc1cc(Cl)c(OCCC)c(OCC)c1	IL-1B inflam inh -64
CC(C)Cn1c(N)c(C(=O)COC(=O)C2CC(=O)N(Cc3ccccc3Cl)C2)c(=O)n(C)c1=O (centres undefined)	IL-1B inflam inh -60.5
CN1CCN(CC(=O)N2N=C(c3cccs3)CC2c2ccco2)CC1 (centres undefined)	none
CC(C(=O)NCc1ccccc1Cl)N1C(=O)c2ccccc2C1=O (centres undefined)	none
CCCC(NCC(O)COc1ccc(-c2ccccc2)cc1)c1ccccc1 (centres undefined)	IL-1B inflam inh -77, ATXN2 expr inh 19µM, ATXN viability inconclusive
O=C(Nc1ccc(F)cc1)c1nn(-c2ccccc2)c(=O)cc1Cl	IL-1B inflam inh -145, ATXN2 expr inh inconclusive, ATXN viability inconclusive
CCOC(=O)c1sc(NC(=O)CCN2CCC(C)CC2)c(C(=O)OCC)c1C	none
COc1ccccc1/C=C/C(=O)Nc1ccc2c(c1)OCCO2	IL-1B inflam inh -58
CCOC(=O)c1c(-c2ccccc2)csc1NC(=O)C(C)NCCCN1CCOCC1 (centres undefined)	IL-1B inflam inh -53
CCNC(=O)CC1C(=O)N(c2ccc(F)cc2)C(=S)N1CCc1ccncc1 (centres undefined)	none
CC(C)(C)NC(=O)c1ccc(COc2ccc(Cl)cc2Cl)o1	IL-1B inflam inh -69, ATXN2 expr inh inconclusive
CSc1nc(S(C)(=O)=O)nc2[nH]c(=O)[nH]c12	none (no result: USP2a block)
Cn1nnnc1Sc1ccc([N+](=O)[O-])cc1Cl	none
CCCOc1cccc(C(=O)NC(=S)Nc2cccc(C(F)(F)F)c2)c1	IL-1B inflam inh -56.7
Nc1ccc(C(=O)OCC(=O)N2c3ccccc3Sc3ccccc32)cc1[N+](=O)[O-]	none
CCC(CC)NCC(O)COc1ccc(Br)cc1 (centres undefined)	IL-1B inflam inh -52, ATXN2 expr inh inconclusive
Cc1ccccc1CS(=O)(=O)c1ncc(Cl)c(C(=O)Nc2ccc(F)cc2)n1	IL-1B inflam inh -98 (no result: ATXN2 expr inh, ATXN viability)
CC1CN(CCC(=O)N2CCCC(C(=O)c3nccn3C)C2)Cc2cc(Cl)ccc2O1 (centres undefined)	none (no result: USP2a block, IL-1B inflam inh, ATXN2 expr inh, USP1 inh)
N[C@@H](CC(=O)N1CCn2c(nnc2C(F)(F)F)C1)Cc1cc(F)c(F)cc1F	none (no result: USP2a block, IL-1B inflam inh, ATXN viability, USP1 inh)
CC(C)C[C@H]1CN([C@@H](Cc2ccccc2)CN2CCC[C@H]2CN2C(=O)C(=O)NC[C@@H]2Cc2ccc(O)cc2)C(=O)C(=O)N1CC1CCCCC1	IL-1B inflam inh -94.1, ATXN viability inconclusive (no result: USP2a block, USP1 inh)
O=C(Nc1ccc(Cl)cc1)c1cc2c(cc1O)[nH]c1ccccc12	IL-1B inflam inh -95.1, ATXN2 expr inh inconclusive, ATXN viability inconclusive
CC(C)C(NC(=O)c1ccccc1)C(=O)N1CCN(C/C=C/c2ccccc2)CC1 (centres undefined)	ATXN viability inconclusive
COc1cc(NC(=O)c2ccc3oc(=O)c(S(=O)(=O)c4ccccc4)cc3c2)cc(OC)c1	ATXN viability inconclusive (no result: USP2a block, IL-1B inflam inh)
Cc1ccc2[nH]c3c(N4CCN(Cc5ccccc5)CC4)ncnc3c2c1	IL-1B inflam inh inconclusive, ATXN2 expr inh inconclusive, ATXN viability inconclusive
CCOC(=O)C(NC(=O)c1cccc(Cl)c1)(OCc1ccc(F)cc1)C(F)(F)F (centres undefined)	IL-1B inflam inh -100
NCCNc1ccc(C(=O)N2c3ccccc3Sc3ccccc32)cc1[N+](=O)[O-]	IL-1B inflam inh -92, ATXN2 expr inh inconclusive (no result: ATXN viability)
CC(C)(C)c1ccc(-c2cc(C(=O)NNC(=O)Nc3ccccc3)c3ccccc3n2)cc1	IL-1B inflam inh -50
COc1cccc(CNC(=O)C2CCN(S(=O)(=O)c3ccc4c(c3)CCCN4C(C)=O)CC2)c1	none (no result: USP2a block, IL-1B inflam inh)
CCOC(=O)c1c(Nc2ccc(OC)cc2)nnc(-c2ccccc2)c1-c1ccccc1	USP1 inh inconclusive (no result: USP2a block, IL-1B inflam inh)
CC(=O)Oc1oc(-c2ccccc2)nc1C=Nc1ccc(N(C)C)cc1	USP1 inh 25.1µM
COc1cc2c(cc1OC)CN(C(=O)CSc1ccccc1C)CC2	IL-1B inflam inh -60
Cc1ccc(CN2C[C@@H](Sc3nc(C)cc(C)n3)C[C@H]2C(=O)N2CCN(c3ccccc3F)CC2)cc1	none (no result: USP2a block, IL-1B inflam inh, ATXN2 expr inh, USP1 inh)
